In PubChem BioAssay (NCI) one finds growth inhibition data, which are given here for 39 compounds.

SMILES strings stand for the structures. About 79,000 compounds went through this panel and 15% of them were active in at least one assay; those are over-represented in the sample as a whole. Values without a mark were called inactive. The source made the active and inactive calls. Cut-off read from the data, not from the text of the source: active = growth inhibition above about 70%; inactive = the rest.

The nature of one experiment: NCI Yeast Anticancer Drug Screen. Data for the mec2-1 strain (AID 157). The settings on record: S. cerevisiae mec2-1 strain, at 50.0 µM (retest, dose inferred, filed as 5.0), active compounds read high. An outline of the steps: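 Vehicle-treated cultures served as reference for growth inhibition of compound-exposed mec2-1 yeast.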
Regarding `Cc1cn(C2CC(Br)C(COC(c3ccccc3)(c3ccccc3)c3ccccc3)O2)c(=O)[nH]c1=O` (stereo not drawn), the growth inhibition is 99% (active).
On the same count and under the same terms, then `CC1CCN(CCOC(=O)C(c2ccccc2)C2C=CCCC2)C1` (stereo not drawn), with 37%.
The same measure, in the same setting: as for `C=CC(c1ccccc1)[C@@]1(OC(C)=O)C(=O)C(=O)OC1C1COC(C)(C)O1` (stereo partly drawn), the figure is 98% (active).
In the case of `CC(C)S(=O)(=O)ON1C(=O)c2ccc(N(C)C)cc2C1=O`, the growth inhibition is 33%.
Consider `CCCC(Sc1ccccc1)c1ccccc1NC(C)=O` (stereo not drawn), for which the growth inhibition was 8%.
For `Oc1c(C(Nc2ccccn2)c2ccccc2)ccc2cccnc12` (stereo not drawn), the growth inhibition is 97% (active).
Same read-out and setting: then `CC(=O)NC1=C(Cl)C(=O)c2ccccc2C1=O`, with 99% (active).
In the case of `CC1OC(c2ccc3c(c2)OCO3)OC1C` (stereo not drawn), the growth inhibition is -7%.
In the case of `CN(C)CC(CN1CCCC1)C(=O)c1ccccc1` (stereo not drawn), the growth inhibition is 36%.
Consider `O=S(=O)(O)c1ccc2c(c1)C1C(C3C2C2(Cl)C(Cl)=C(Cl)C3(Cl)C2(Cl)Cl)C2(Cl)C(Cl)=C(Cl)C1(Cl)C2(Cl)Cl` (stereo not drawn), for which the growth inhibition is 94% (active).
Consider `Cc1cc(Cl)nc2ccc(Cc3ccc4nc(Cl)cc(C)c4c3)cc12`, for which the growth inhibition was 5%.
As for `CC1CCC2(C)C(CC=C(C=O)C2(O)C=O)C12CO2` (stereo not drawn), the growth inhibition is 99% (active).
`Cc1c(C)c(C)c(C(=O)c2ccccc2C(=O)NCCSC(C)(C)C)c(C)c1C`: the growth inhibition is 60%.
On the same count and under the same terms, as for `O=[N+]([O-])C(=C1Nc2ccccc2N1)C(Cl)=C(Cl)Cl`, the figure is 15%; as for `CCCCNc1ccc(C(=O)OC2CCN(C)CC2)c(Cl)c1`, 97% (active); as for `CC(C)(C)OC(=O)c1ccc(NCC2=C(Br)C(=O)C=CC2=O)cc1`, 99% (active).
As to `N#CC(c1ccc(Cl)cc1)c1ccc([N+](=O)[O-])cc1` (stereo not drawn), the growth inhibition was 37%.
Still for that read-out and setting: as for `O=C(CC(=O)c1ccccc1NC1=Cc2ccccc2C(=O)C1=O)C(=O)NC1=C(Cl)C(=O)c2ccccc2C1=O`, the figure is 82% (active); as for `O=S(=O)(Nc1ccc2c3c(cccc13)C=C2)c1ccccc1`, 94% (active).
Still for that read-out and setting: as for `CC(=O)c1cccc(NC(=O)C(=O)NNc2n[nH]c(=S)n2N)c1`, the figure is 94% (active).
In the case of `Nc1ncc(C(=O)c2ccccc2)cc1[N+](=O)[O-]`, the growth inhibition was -37%.
With `COc1ccc2cc(C3CCCC3(C)CC(=O)O)ccc2c1` (stereo not drawn), the growth inhibition is 10%.
Regarding `CNc1ccc(N=O)cc1`, the growth inhibition is 99% (active).
Same read-out and setting: then `S=c1sc2nc(Cl)nc(Cl)c2s1`, with 99% (active); and `CC(=O)O/C=C1\c2ccccc2CCC1c1ccc2ccccc2c1` (stereo not drawn), with -13%.
Still for that read-out and setting: as for `CC1(C)C2CCC(C2)C1OC(=O)c1ccccc1C(=O)O` (stereo not drawn), the figure is 0%; as for `Cc1cc(=O)oc2c3c(ccc12)OC(c1ccc(Br)cc1)CC3=O` (stereo not drawn), 12%; as for `Cc1cc(N(CCOS(C)(=O)=O)CCOS(C)(=O)=O)ccc1C=Nc1cccc(Cl)c1`, 56%.
In the case of `CN(C)CCOc1cc2c(c3ccccc13)-c1ccccc1C2O` (stereo not drawn), the growth inhibition is 45%.
On the same count and under the same terms, as for `NC(=S)C(=Nc1ccccc1F)Nc1ccccc1F`, the figure is 31%.
Still for that read-out and setting: then `CCCCOc1ccc(NC(=S)Nc2ccc(OCCN(CC)CC)cc2)cc1`, with 70% (active).
On the same count and under the same terms, then `CC1CCN(CC(=O)N2c3ccccc3Sc3cc4ccccc4cc32)CC1`, with -20%.
As to `CC(C)C1COC(c2ccc3ccccc3c2-c2c(O[Si](C)(C)C(C)(C)C)ccc3ccccc23)=N1` (stereo not drawn), the growth inhibition is 14%.
For `CN(C)c1ccc(/C=C(\C#N)c2cccc(Cl)c2)cc1`, the growth inhibition was 1%.
For the compound `CCN(CC)CCNc1ccc(C)c2oc3ccc(O)cc3c(=O)c12`, the growth inhibition is 29%.
For the compound `CN(C)CC1CCc2c(ccc3ccccc23)C1=O` (stereo not drawn), the growth inhibition is 28%.
Take `C[C@]12CCC(=O)C=C1CC[C@@H]1[C@@H]2[C@@H](O)C[C@@]2(C)[C@H]1CC[C@]2(O)C(=O)COC(=O)CCC1CCCC1`: the growth inhibition was 95% (active).
On to `O=C(CSc1nnc(Cc2ccccc2)o1)Nc1ccc(Cl)cc1[N+](=O)[O-]`, for which the growth inhibition is 57%.
The same measure, in the same setting: then `Cc1cccc2c1Oc1ccccc1C2N1C(=O)/C(=C/c2ccccc2Cl)SC1=S` (stereo not drawn), with 48%.

The experiment is the same for the next values; noted with them: S. cerevisiae mec2-1 strain, at 50.0 µM, active compounds read high.
As for `Cc1cn(C2CC(Br)C(COC(c3ccccc3)(c3ccccc3)c3ccccc3)O2)c(=O)[nH]c1=O` (stereo not drawn), the growth inhibition was 98.3% (active).
On to `CC1CCN(CCOC(=O)C(c2ccccc2)C2C=CCCC2)C1` (stereo not drawn), for which the growth inhibition is 16.9%.
As to `C=CC(c1ccccc1)[C@@]1(OC(C)=O)C(=O)C(=O)OC1C1COC(C)(C)O1` (stereo partly drawn), the growth inhibition was 77.7% (active).
Still for that read-out and setting: as for `CC(C)S(=O)(=O)ON1C(=O)c2ccc(N(C)C)cc2C1=O`, the figure is 81.8% (active); as for `CCCC(Sc1ccccc1)c1ccccc1NC(C)=O` (stereo not drawn), 58.9%; as for `Oc1c(C(Nc2ccccn2)c2ccccc2)ccc2cccnc12` (stereo not drawn), 94.3% (active).
Same read-out and setting: then `CC(=O)NC1=C(Cl)C(=O)c2ccccc2C1=O`, with 99.5% (active); and `CC1OC(c2ccc3c(c2)OCO3)OC1C` (stereo not drawn), with 20.1%.
The same measure, in the same setting: then `CN(C)CC(CN1CCCC1)C(=O)c1ccccc1` (stereo not drawn), with 41.4%; and `O=S(=O)(O)c1ccc2c(c1)C1C(C3C2C2(Cl)C(Cl)=C(Cl)C3(Cl)C2(Cl)Cl)C2(Cl)C(Cl)=C(Cl)C1(Cl)C2(Cl)Cl` (stereo not drawn), with 89.9% (active).
As for `Cc1cc(Cl)nc2ccc(Cc3ccc4nc(Cl)cc(C)c4c3)cc12`, the growth inhibition is 2.45%.
The same measure, in the same setting: as for `CC1CCC2(C)C(CC=C(C=O)C2(O)C=O)C12CO2` (stereo not drawn), the figure is 95.3% (active); as for `Cc1c(C)c(C)c(C(=O)c2ccccc2C(=O)NCCSC(C)(C)C)c(C)c1C`, 67.6%; as for `O=[N+]([O-])C(=C1Nc2ccccc2N1)C(Cl)=C(Cl)Cl`, 3.3%.
The same measure, in the same setting: then `CCCCNc1ccc(C(=O)OC2CCN(C)CC2)c(Cl)c1`, with 94.5% (active); and `CC(C)(C)OC(=O)c1ccc(NCC2=C(Br)C(=O)C=CC2=O)cc1`, with 94% (active); and `N#CC(c1ccc(Cl)cc1)c1ccc([N+](=O)[O-])cc1` (stereo not drawn), with 20.5%.
On the same count and under the same terms, as for `O=C(CC(=O)c1ccccc1NC1=Cc2ccccc2C(=O)C1=O)C(=O)NC1=C(Cl)C(=O)c2ccccc2C1=O`, the figure is 86.2% (active).
Take `O=S(=O)(Nc1ccc2c3c(cccc13)C=C2)c1ccccc1`: the growth inhibition was 75.2% (active).
As for `CC(=O)c1cccc(NC(=O)C(=O)NNc2n[nH]c(=S)n2N)c1`, the growth inhibition is 94.1% (active).
For the compound `Nc1ncc(C(=O)c2ccccc2)cc1[N+](=O)[O-]`, the growth inhibition is 21.8%.
Turning to `COc1ccc2cc(C3CCCC3(C)CC(=O)O)ccc2c1` (stereo not drawn), the growth inhibition is 39.9%.
Same read-out and setting: as for `CNc1ccc(N=O)cc1`, the figure is 90.8% (active).
As to `S=c1sc2nc(Cl)nc(Cl)c2s1`, the growth inhibition was 88.3% (active).
Same read-out and setting: as for `CC(=O)O/C=C1\c2ccccc2CCC1c1ccc2ccccc2c1` (stereo not drawn), the figure is -23.9%.
For the compound `CC1(C)C2CCC(C2)C1OC(=O)c1ccccc1C(=O)O` (stereo not drawn), the growth inhibition is 12.9%.
In the case of `Cc1cc(=O)oc2c3c(ccc12)OC(c1ccc(Br)cc1)CC3=O` (stereo not drawn), the growth inhibition was -7.8%.
As to `Cc1cc(N(CCOS(C)(=O)=O)CCOS(C)(=O)=O)ccc1C=Nc1cccc(Cl)c1`, the growth inhibition is 51.5%.
Still for that read-out and setting: then `CN(C)CCOc1cc2c(c3ccccc13)-c1ccccc1C2O` (stereo not drawn), with 26.8%.
As for `NC(=S)C(=Nc1ccccc1F)Nc1ccccc1F`, the growth inhibition was -9.55%.
Regarding `CCCCOc1ccc(NC(=S)Nc2ccc(OCCN(CC)CC)cc2)cc1`, the growth inhibition was 39.1%.
The same measure, in the same setting: as for `CC1CCN(CC(=O)N2c3ccccc3Sc3cc4ccccc4cc32)CC1`, the figure is 13.6%; as for `CC(C)C1COC(c2ccc3ccccc3c2-c2c(O[Si](C)(C)C(C)(C)C)ccc3ccccc23)=N1` (stereo not drawn), 92% (active).
Consider `CN(C)c1ccc(/C=C(\C#N)c2cccc(Cl)c2)cc1`, for which the growth inhibition was 18%.
The same measure, in the same setting: then `CCN(CC)CCNc1ccc(C)c2oc3ccc(O)cc3c(=O)c12`, with 75.5% (active); and `CN(C)CC1CCc2c(ccc3ccccc23)C1=O` (stereo not drawn), with 66.8%; and `C[C@]12CCC(=O)C=C1CC[C@@H]1[C@@H]2[C@@H](O)C[C@@]2(C)[C@H]1CC[C@]2(O)C(=O)COC(=O)CCC1CCCC1`, with 84.1% (active).
On the same count and under the same terms, then `O=C(CSc1nnc(Cc2ccccc2)o1)Nc1ccc(Cl)cc1[N+](=O)[O-]`, with 50.3%; and `Cc1cccc2c1Oc1ccccc1C2N1C(=O)/C(=C/c2ccccc2Cl)SC1=S` (stereo not drawn), with 29.1%.
